# Compound activity from PubChem BioAssay.
# Most compounds without a hit are left out; they make up all but 6.7% or so of the library.
# C diff HTS: C. difficile growth inhibition. Clostridium difficile clinical isolate growth, OD600, 24 h; active compounds read low. growth activity, negative = inhibition, % at 16 µg/mL (by protocol). 86,000 compounds, 0.25% hits. AID 1259249;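 active means mean growth activity at or below -80% and every replicate also at or below -80%; inconclusive means mean at or below -80% but some replicate above -80%; inactive means mean growth activity above -80%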;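 further: 0% = DMSO wells and -100% = levofloxacin 16 µg/mL wells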
# T cruzi growth-1: T. cruzi proliferation inhibition; T. cruzi beta-gal in NIH3T3, GalScreen luminescence, 90 h; inhibition, % at 8.34 µM; 77,000 compounds, 5.9% hits;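 active means mean inhibition above about 93%, with at least 55% of replicates each passing it, limit read from the data, passing the limit was not always enough; inconclusive means only one of those two conditions holds; inactive means neither condition holds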
# Pf Dd2 inh: blocks growth of Plasmodium falciparum Dd2 parasites; 94,000 compounds, 2.3% hits; AID 1159554; P. falciparum Dd2 growth, SYBR Green, 72 h; active compounds read low; activity change, % at 10 µM; in the data active means activity change below about -80%; inconclusive means no clear call, values can overlap the other calls
# T cruzi growth-2: blocks T. cruzi growth in NIH3T3 host cells. inhibition, % at 8.35 µM. T. cruzi beta-gal in NIH3T3, GalScreen luminescence, 90 h. 5,600 compounds, 72% hits. shares compounds with T cruzi growth-1;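 active means mean replicate inhibition above about 95% and at least 55% of replicates individually reaching it, limit read from the data; inconclusive means only one of the two criteria is met; inactive means neither criterion is met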
# T cruzi growth-3: inhibitors of T. cruzi proliferation; shares compounds with T cruzi growth-1; T. cruzi beta-gal in NIH3T3, GalScreen luminescence, 90 h; 5,600 compounds, 21% hits; inhibition, % at 2.09 µM;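 active means mean inhibition above about 95%, with at least 55% of replicates also reaching it, limit read from the data; inconclusive means meets just one of the two conditions; inactive means meets neither condition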;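 further: plate controls were neutral control median for no effect and positive control median for full effect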
# NIH3T3 tox: NIH/3T3 (mouse) viability loss | shares compounds with T cruzi growth-1 | NIH/3T3 viability, CellTiter-Glo ATP luminescence, 90 h | cytotoxicity (signal decrease), % at 8.35 µM | 5,600 compounds, 14% hits;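 active means mean signal decrease across replicates above about 35% based on untreated-well scatter, with enough replicates individually passing, limit read from the data; inconclusive means no rule stated though some were filed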;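 further: 0% = median of neutral control wells and 100% = median of positive control wells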
# NIH3T3 tox 2: kills mouse NIH/3T3 fibroblasts. shares compounds with T cruzi growth-1. NIH/3T3 viability, CellTiter-Glo ATP luminescence, 90 h. inhibition, % at 24.9 µM. 5,600 compounds, 56% hits;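 active means mean loss of cell viability signal at or above a set limit, and enough replicates individually reaching it; inconclusive means meets only the mean limit or only the replicate share; inactive means meets neither condition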;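 further: 0% = median of neutral control wells and 100% = median of positive control wells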
# The depositor's hits bear a star; ? = inconclusive; nt = no result shown.
SMILES,C diff HTS,T cruzi growth-1,Pf Dd2 inh,T cruzi growth-2,T cruzi growth-3,NIH3T3 tox,NIH3T3 tox 2
O=C(C[C@H]1CC[C@H]2[C@@H](COC[C@@H](O)CN2S(=O)(=O)c2ccc(Cl)cc2)O1)NCc1ccc(Cl)c(Cl)c1,nt,104*,2,100*,41,29,55*
COc1ccc2c3c([nH]c2c1)[C@@H](CO)N(Cc1ccc(Cl)cc1)CC31CCN(Cc2ccccc2)CC1,25,nt,-80,nt,nt,nt,nt
Cc1noc(C)c1NC(=O)Nc1ccc2c(c1)CC(=O)N([C@H](C)CO)C[C@H](C)[C@H](CN(C)Cc1ccccc1)O2,-2,24,-2,nt,nt,nt,nt
Cc1noc(C)c1S(=O)(=O)N(C)C[C@H]1OCCCC[C@@H](C)Oc2ccc(NC(=O)Nc3ccccc3)cc2C(=O)N([C@H](C)CO)C[C@@H]1C,3,nt,-20,nt,nt,nt,nt
COc1cccc(C#Cc2ccc([C@@H]3[C@@H](CO)N(C(=O)C4CC4)[C@H]3C#N)cc2)c1,-8,92,-32,nt,nt,nt,nt
C[C@@H]1CCCCO[C@H](CN(C)C(=O)Nc2ccc(F)cc2)[C@H](C)CN([C@H](C)CO)C(=O)c2cc(NC(=O)Nc3ccc(C(F)(F)F)cc3)ccc2O1,4,93,-77,nt,nt,nt,nt
CC(C)OC(=O)N(C)C[C@H]1OCc2ccccc2-c2c(n(C)c3ccccc23)C(=O)N([C@H](C)CO)C[C@@H]1C,nt,69,-50,nt,nt,nt,nt
C[C@@H]1CN([C@@H](C)CO)S(=O)(=O)c2ccc(-c3ccncc3)cc2O[C@@H]1CN(C)Cc1ccccn1,-3,86,-5,nt,nt,nt,nt
Cc1ccc(S(=O)(=O)N(C)C[C@H]2OCCCC[C@H](C)Oc3ccc(NC(=O)Nc4ccc(C(F)(F)F)cc4)cc3C(=O)N([C@@H](C)CO)C[C@@H]2C)cc1,4,nt,-73,nt,nt,nt,nt
Cc1cccc(S(=O)(=O)N2CCCCN3[C@H](CO)[C@H](c4ccc(C#C[C@H](C)O)cc4)[C@H]3C2)c1,6,106*,-47,?,36,33,41*
COc1ccc(NC(=O)N2CCCCN3[C@H](CO)[C@H](c4ccc(-c5ccccc5F)cc4)[C@H]3C2)cc1,82,81,-22,nt,nt,nt,nt
CO[C@H]1CN(C)C(=O)c2ccc(NC(=O)NC(C)C)cc2OC[C@@H](C)N(Cc2ccccn2)C[C@@H]1C,nt,100*,-40,60,-42,15,7
O=C(C[C@@H]1C[C@H]2c3cc(NC(=O)C4CCOCC4)ccc3O[C@H]2[C@H](CO)O1)NCc1ccc(Oc2ccccc2)cc1,nt,142*,-68,-3,7,2,-6
CN(C)C(=O)c1ccc(-c2ccc([C@@H]3[C@H](CO)N4CCCCN(Cc5cccnc5)C[C@@H]34)cc2)cc1,-1,83,-21,nt,nt,nt,nt
COc1ccc(S(=O)(=O)N(C)C[C@@H]2OCCCC[C@H](C)Oc3ccc(NC(=O)Nc4ccc(F)cc4)cc3C(=O)N([C@H](C)CO)C[C@@H]2C)cc1,5,115*,-30,102*,57,-5,-7
COc1ccc(S(=O)(=O)Nc2ccc3c(c2)C(=O)N([C@@H](C)CO)C[C@H](C)[C@@H](CN(C)Cc2ccc(C(=O)Nc4ccccc4N)cc2)O3)cc1,-5,51,-56,nt,nt,nt,nt
COc1cccc(-c2ccc([C@@H]3[C@H]4CN(CC5CC5)CCCCN4[C@H]3CO)cc2)c1,0,93,10,nt,nt,nt,nt
Cc1cccc(-c2ccc([C@H]3[C@H]4CN(S(=O)(=O)c5ccccc5C)CCCCN4[C@H]3CO)cc2)c1,-7,103*,-10,106*,92,2,38*
C[C@@H]1CN([C@H](C)CO)C(=O)c2cc(C#CCc3ccccc3)cnc2O[C@H]1CN(C)CC1CCOCC1,-4,-62,-63,nt,nt,nt,nt
C[C@@H]1CCCCO[C@H](CN(C)S(=O)(=O)c2ccc(Cl)cc2)[C@@H](C)CN([C@H](C)CO)C(=O)c2cc(NC(=O)Nc3ccc(C(F)(F)F)cc3)ccc2O1,4,112*,-61,102*,108*,17,31*
COc1ccc(S(=O)(=O)N2CCCCN3[C@H](C2)[C@@H](c2ccc(C#CC(C)C)cc2)[C@@H]3CO)cc1,13,105*,-25,102*,112*,22,97*
COc1cccc(-c2ccc3c(c2)[C@@H]2[C@@H](CCN2C(=O)C2CCOCC2)[C@@H](CO)N3)c1,-1,103*,-7,101*,?,13,17
C[C@@H]1CN([C@H](C)CO)C(=O)c2cc(-c3ccccc3)cnc2O[C@@H]1CN(C)C(=O)Cc1ccccn1,-1,7,5,nt,nt,nt,nt
CC(C)NC(=O)Nc1ccc2c(c1)CC(=O)N([C@@H](C)CO)C[C@H](C)[C@@H](CN(C)C)O2,4,11,-9,nt,nt,nt,nt
COc1ccccc1S(=O)(=O)N(C)C[C@@H]1Oc2cc(C#CCC3CCCC3)ccc2S(=O)(=O)N([C@@H](C)CO)C[C@@H]1C,6,nt,-57,nt,nt,nt,nt
SMILES,C diff HTS,T cruzi growth-1,Pf Dd2 inh,T cruzi growth-2,T cruzi growth-3,NIH3T3 tox,NIH3T3 tox 2
C[C@H]1CN([C@@H](C)CO)S(=O)(=O)c2ccc(-c3ccccc3)cc2O[C@@H]1CN(C)Cc1ccccn1,-5,14,-53,nt,nt,nt,nt
C[C@H](CO)N1C[C@H](C)[C@@H](CN(C)S(=O)(=O)c2cn(C)cn2)Oc2ccc(NC(=O)CCN3CCOCC3)cc2C1=O,0,80,15,nt,nt,nt,nt
O=C(C[C@H]1CC[C@@H]2[C@H](COC[C@H](O)CN2S(=O)(=O)c2ccc(Cl)cc2)O1)NCc1ccc(Cl)c(Cl)c1,nt,74,-8,nt,nt,nt,nt
CN1c2ccc(-c3cccc(F)c3)cc2[C@H]2[C@H](CCN2C(=O)C2CC2)[C@H]1CO,12,66,0,nt,nt,nt,nt
C[C@@H]1CCCCO[C@H](CN(C)C(=O)Nc2cccc3ccccc23)[C@H](C)CN([C@H](C)CO)C(=O)c2cc(NS(=O)(=O)c3ccc(F)cc3)ccc2O1,2,105*,-84*,106*,73,9,5
COc1ccc(NC(=O)Nc2ccc3c(c2)[C@@H]2C[C@@H](CC(=O)N[C@@H](C)c4ccccc4)O[C@@H](CO)[C@@H]2O3)cc1,1,-7,-30,nt,nt,nt,nt
CC(C)CC#Cc1cnc2c(c1)C(=O)N([C@H](C)CO)C[C@@H](C)[C@@H](CN(C)Cc1cccc(F)c1)O2,0,?,-42,104*,50,18,61*
C[C@@H]1CCCCO[C@@H](CN(C)Cc2ccc(C(F)(F)F)cc2)[C@H](C)CN([C@H](C)CO)C(=O)c2cc(NS(=O)(=O)c3ccc(Cl)cc3)ccc2O1,25,93,-36,nt,nt,nt,nt
C[C@H]1CCCCO[C@H](CN(C)C(=O)C2CCCCC2)[C@@H](C)CN([C@@H](C)CO)C(=O)c2cc(NS(=O)(=O)c3ccc(Cl)cc3)ccc2O1,6,?,-59,104*,76,-37,99*
Cc1noc(C)c1NC(=O)Nc1ccc2c(c1)C(=O)N([C@H](C)CO)C[C@@H](C)[C@H](CN(C)Cc1ccc(C(F)(F)F)cc1)OCCCC[C@H](C)O2,11,?,-57,114*,30,-8,69*
